Compound activity from PubChem.
Methyltransferases: Primary Screen for Target Class Profiling of Small Molecule Inhibitors of Methyltransferases | 25,000 compounds, 3.9% hits | calls only at 40 µM | purified enzyme, MTase-Glo SAH luminescence; hits give low values | AID 1745853, 2022; call rule not given here
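Each enzyme was assayed with SAM and its substrate. SAH formation detected by MTase-Glo luminescence; single-point 40 uM screen[…].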
MTase-Glo counter: detection enzyme interference, methyltransferase counter-screen | Potency, µM (doses to about 57.3 µM), inactives show at the top dose activity change, negative = inhibition, hits mostly inhibitors | MTase-Glo coupled enzymes, SAH conversion luminescence, no MTase | shares compounds with Methyltransferases | 180 compounds, 6% hits; active means well fitted inhibition curve with a large enough effect; further: potency means the concentration at half of the fitted maximal effect
* hit, by the source's call; [ ] = another dose, or the depositor's remark. Only a selection was taken, and hits are over-represented in it overall. On the % scale 0 is the no-effect control and ±100 the full control effect.

What do the screens show for `CCc1ccccc1N1C(=O)c2c(C(=O)OC)ncn2CC1(C)C(=O)NC1CCCCCC1` (configuration not stated)?
Methyltransferases: inactive

How did CCc1ccccc1NC(=O)Cn1nc2n(C(C)C)c(=O)c3ccc(C(=O)NCC(C)C)cc3n2c1=O do in these assays?
Methyltransferases: inactive

What do the screens show for `O=C1NC(=O)/C(=C/c2ccc3nccnc3c2)S1`?
Methyltransferases: inactive

Results for CCCn1c(=O)c2sccc2n2c(CCC(=O)NCc3ccncc3)nnc12 ?
Methyltransferases: inactive

Results for O=C(Cn1ccc2cc(S(=O)(=O)N3CCCC3)ccc21)NC1CCCC1 ?
Methyltransferases: inactive

How did Cc1ccc(Cn2c(=O)c3ccccc3n3c(CCC(=O)N4CCC(C)CC4)nnc23)cc1 do in these assays?
Methyltransferases: inactive

Results for Cn1c(=O)c(-c2c(Cl)cccc2Cl)cc2cnc(Nc3ccc(N4CCOCC4)cc3)nc21 ?
Methyltransferases: inactive

Results for c1ccc(CCN2CCNc3cc(NCc4cccnc4)ncc3C2)cc1 ?
Methyltransferases: active; MTase-Glo counter: inconclusive

What do the screens show for `CCOC(=O)C1=C(C)NC(C)=C(C(=O)OC)C1c1cccc([N+](=O)[O-])c1` (configuration not stated)?
Methyltransferases: inactive

What do the screens show for `COCCNc1cc(-c2noc([C@@H]3CCCN3CC(C)C)n2)ccn1`?
Methyltransferases: active; MTase-Glo counter: -3%[85.7 µM]

Results for CCOCCCNC(=O)C1c2c(n(C)c3ccccc23)SCC(=O)N1c1ccc(C(C)C)cc1 (configuration not stated) ?
Methyltransferases: inactive

What do the screens show for `Cc1noc(C)c1-c1cnc(Nc2ccncc2)c2c1CCO2`?
Methyltransferases: active; MTase-Glo counter: -3%[85.7 µM]

Results for CC1CCCCC1NC(=O)C1(C)Cn2c(nc3ccccc32)C(=O)N1Cc1cccc(Cl)c1 (configuration not stated) ?
Methyltransferases: inactive

How did Cn1c(=O)c2ccc(C(=O)NC3CCCC3)cc2n2c(=O)n(CC(=O)NCc3ccccc3)nc12 do in these assays?
Methyltransferases: inactive

Results for COc1cc(O)c2c(c1Cl)CC(C)OC2=O (configuration not stated) ?
Methyltransferases: inactive

Results for Cc1cc(C)c(CNC(=O)c2cc(-c3cnn(C)c3C)cc3c2OCCN3C)c(=O)[nH]1 ?
Methyltransferases: active; MTase-Glo counter: -6%[85.7 µM]

Results for CC1(C(=O)NCc2ccccc2)Cn2nc(-c3ccccc3)cc2C(=O)N1CCCc1ccccc1 (configuration not stated) ?
Methyltransferases: inactive

How did O=C(NC1CCCC1)c1ccc(OC2CCN(CCCC(F)(F)F)CC2)c(Cl)c1 do in these assays?
Methyltransferases: inactive

Results for O=C(CCc1nnc2n(CCc3ccccc3)c(=O)c3ccccc3n12)NCc1ccc(F)cc1 ?
Methyltransferases: inactive

What do the screens show for `CC(=O)Nc1c2n(c3ccc(F)cc13)CC(C)(C(=O)NC1CCCC1)N(Cc1cccnc1)C2=O` (configuration not stated)?
Methyltransferases: inactive

How did COCc1nc2nc(-c3ccccc3)c(-c3ccc(O)c(F)c3)cc2n1C do in these assays?
Methyltransferases: active; MTase-Glo counter: -6%[85.7 µM]

What do the screens show for `Cn1cc(C(=O)OCC2CCN(CCNS(C)(=O)=O)CC2)c2ccccc21`?
Methyltransferases: inactive

What do the screens show for `O=C(CCc1ccccc1)N1CCNc2cnc(Nc3cccnc3)nc2C1`?
Methyltransferases: active; MTase-Glo counter: -1%[85.7 µM]

How did OC[C@H]1O[C@@H](n2cnc3c(NCc4ccc(O)cc4)ncnc32)[C@H](O)[C@@H]1O do in these assays?
Methyltransferases: inactive

Results for CCOC(=O)c1cc2n(n1)CC(C)(C(=O)NC1CCCC1)N(c1cccc(SC)c1)C2=O (configuration not stated) ?
Methyltransferases: inactive

Results for CCOC(=O)c1cc2n(n1)CC(C)(C(=O)NCc1ccccc1)N(CCc1cccs1)C2=O (configuration not stated) ?
Methyltransferases: inactive

What do the screens show for `C=C(C(=O)O)C1CC2=C(C)CCCC2(C)C[C@@H]1O` (some centres not stated)?
Methyltransferases: inactive

How did CC(C)C1c2cccn2CCN1C(=O)Nc1ccccc1C(F)(F)F (configuration not stated) do in these assays?
Methyltransferases: inactive

What do the screens show for `Cc1ccc(CN2C(=O)c3ccc(-c4ccco4)n3CC2(C)C(=O)NC2CCC(C)CC2)cc1` (configuration not stated)?
Methyltransferases: inactive
